The results in this text go back to PubChem BioAssay (NCATS).

Experiment [1] concerns the target DNA dC->dU-editing enzyme APOBEC-3G (Homo sapiens) (UniProt Q9HC16). In words: qHTS for inhibitors of Vif-A3G interactions: Validation (AID 588379; active = well fitted curve in the direction sought with a large enough effect; an effect the other way counts as inactive or inconclusive; also: 0% is about no effect). Summed up: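 Yellow fluorescence (Ex 488, Em 500-530) of Vif-coexpressing HeLa A3G-eYFP cells, scanned by Acumen cytometer, reports blocked A3G degradation. Cells plated at 700/well overnight at 37 deg C before compound addition, then a further overnight compound incubation at 37 deg C.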
(In qHTS, concentration-response curves come from the screen itself.)

The nature of experiment [2]: qHTS for Inhibitors of ATXN expression: Validation (AID 588378; active = well fitted curve in the direction sought with a large enough effect; an effect the other way counts as inactive or inconclusive; also: series mostly up to about 57 µM; % is scaled to controls: 0 for no effect and ±100 for the full control effect; nearly all actives have a fitted effect of over 75% in size). In a few lines: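 Compounds were pinned onto attached HEK293 cells carrying an ATXN2-firefly luciferase construct and incubated 24 hrs at 37 degrees C. Each well then received a fluorescent viability reagent followed by luciferase substrate for end-point luminescence.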
The target of experiment [3] is Bile acid receptor (Homo sapiens) (UniProt Q96RI1). In words: qHTS assay for small molecule antagonists of farnesoid X receptor signaling (AID 588526). Also: % is scaled to controls: 0 for no effect and ±100 for the full control effect. Summed up:
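Beta-lactamase reporter antagonist mode: HEK293T FXR-UAS-bla cells, titrated compound, CDCA stimulation, 16 h 37 C, CCF4 dye 2 h RT. Data normalized to CDCA 50 uM and DMSO; Hill-fit IC50.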

Experiment [4] is described as follows: qHTS assay for small molecule antagonists of peroxisome proliferator-activated receptor delta signaling (AID 588535; active = well fitted inhibition curve with a large enough effect in the signal ratio, with a control signal flat, not every such curve was filed as active; the % refers to the signal ratio;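 as to max response: cells co-treated with a PPAR-delta agonist as stimulator during compound exposure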). The settings on record: HEK293T PPARd-UAS-bla, beta-lactamase FRET ratio, 18 h; 460 nm channel. In a few lines: (§1)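 Antagonist-mode qHTS using GeneBLAzer PPAR-delta-UAS-bla HEK293T cells; compound exposure 18 hrs at 37 C over a titration. Ratiometric CCF4 fluorescence at 460/530 nm; concentration-response points fitted to the Hill equation.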

Experiment [5] has as its target Peroxisome proliferator-activated receptor delta (Homo sapiens) (UniProt Q03181). Described as above. In a few lines: as §1
Experiment [6] has as its target Peroxisome proliferator-activated receptor gamma (Homo sapiens) (UniProt P37231). In words: qHTS assay for small molecule agonists of peroxisome proliferator-activated receptor gamma signaling (AID 588536; active = well fitted curve in the direction sought with a large enough effect in the signal ratio, with a control signal flat, not every such curve was filed as active; the % refers to the signal ratio;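 also: 0% = DMSO basal wells and 100% = rosiglitazone at 2 µM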). In a few lines: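 Compound treatment: 16 h, 37 C, HEK293 GeneBLAzer cells. Detection: CCF4, 2 h RT. Values: Hill-fit EC50, efficacy as % of 2 uM rosiglitazone.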

For experiment [7] the target is unchanged. The experiment is described as follows: qHTS assay for small molecule antagonists of peroxisome proliferator-activated receptor gamma signaling (AID 588537; active = well fitted inhibition curve with a large enough effect in the signal ratio, with a control signal flat, not every such curve was filed as active; the % refers to the signal ratio;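 also: reporter cells co-stimulated with 50 nM rosiglitazone agonist during compound treatment; % of control where 0% means no effect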). Summed up:
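Cell-based beta-lactamase assay; GW9662 served as the antagonist control. Stimulation used rosiglitazone, final 50 nM, 16 h, 37 C.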

Experiment [8] deals with Vitamin D3 receptor (Homo sapiens) (UniProt P11473). In words: qHTS assay for small molecule antagonists of vitamin D receptor signaling (AID 588541).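 Also: receptor activated by calcitriol during compound treatment; series mostly up to about 77 µM; % is scaled to controls: 0 for no effect and ±100 for the full control effect.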 Summed up:
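Antagonist-mode beta-lactamase reporter assay: HEK293T VDR-UAS-bla cells were exposed to titrated compound alongside 1-alpha,25-dihydroxyvitamin D3 at 3 nM final for 16 h. Values were normalized to the 50 nM agonist control and DMSO basal, with IC50 and efficacy from Hill equation fits.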

Experiment [9] has the same target. The experiment is described as follows: qHTS assay for small molecule agonists of vitamin D receptor signaling (AID 588543).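 Also: 0% = DMSO basal and 100% = reference agonist control.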 Summed up: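 Reporter cells (HEK293T, VDR-UAS-bla) were seeded in medium with 2% charcoal-stripped serum and incubated 5 h, then compounds in concentration series were added for 16 h at 37 °C. Stimulation was scaled between DMSO basal and 50 nM 1α,25-dihydroxyvitamin D3.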

Experiment [10] can be described thus: qHTS assay for small molecule agonists of retinoid X receptor alpha signaling (AID 588544). The settings on record: HEK293T RXRa-UAS-bla, beta-lactamase reporter, 18 h; 530 nm emission.
Experiment [11] has as its target Retinoic acid receptor RXR-alpha (Homo sapiens) (UniProt P19793). The experiment is described as above.
Experiment [12] has as its target Thyroid hormone receptor beta (Homo sapiens) (UniProt P10828). The experiment is described as follows: qHTS assay for small molecule agonists of thyroid hormone receptor beta signaling (AID 588545).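 Also: 0% = DMSO only and 100% = 10 nM T3.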 In a few lines: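 TR-UAS-bla-GripTite HEK 293 cells in medium with 2% charcoal/dextran FBS, 0.1 mM NEAA and 1 mM sodium pyruvate were treated with titrated compounds for 18 hrs at 37 C. Beta-lactamase reporter was read with CCF4 dye (ex 405, em 460/530 nm); EC50 from Hill fits.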

Experiment [13] is described as follows: qHTS assay for small molecule antagonists of retinoid X receptor alpha signaling (AID 588546; active = well fitted inhibition curve with a large enough effect in the signal ratio, with a control signal flat, not every such curve was filed as active; the % refers to the signal ratio;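 also: cells stimulated with 9-cis-retinoic acid as agonist; % is scaled to controls: 0 for no effect and ±100 for the full control effect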). The settings on record: HEK293T RXRa-UAS-bla, beta-lactamase ratio, antagonist mode; measured here: W530 green channel, cytotoxicity proxy. In a few lines:
(§2)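 Beta-lactamase reporter inhibition, read as CCF4 fluorescence ratio (ex 405, em 460/530 nm) after 2 h at RT. HEK293T UAS-bla cells, 2500/well, were stimulated with 9-cis-RA at 500 or 100 nM final alongside test compound for 18 h at 37 C.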

For experiment [14], the target named is Retinoic acid receptor RXR-alpha (Homo sapiens) (UniProt P19793). Described as above. The following applies: HEK293T RXRa-UAS-bla, beta-lactamase ratio, antagonist mode. In a few lines:
as §2

“And” between values parts separate entries of the source, which are not always exact repeats. Identical values can stand only once. Records with an inconclusive call do not appear. The source made the active and inactive calls. Unless noted, calls follow the shape of the full dose curve.

DNA dC->dU-editing enzyme APOBEC-3G (Homo sapiens), sequence (Q9HC16 whole entry, looked up): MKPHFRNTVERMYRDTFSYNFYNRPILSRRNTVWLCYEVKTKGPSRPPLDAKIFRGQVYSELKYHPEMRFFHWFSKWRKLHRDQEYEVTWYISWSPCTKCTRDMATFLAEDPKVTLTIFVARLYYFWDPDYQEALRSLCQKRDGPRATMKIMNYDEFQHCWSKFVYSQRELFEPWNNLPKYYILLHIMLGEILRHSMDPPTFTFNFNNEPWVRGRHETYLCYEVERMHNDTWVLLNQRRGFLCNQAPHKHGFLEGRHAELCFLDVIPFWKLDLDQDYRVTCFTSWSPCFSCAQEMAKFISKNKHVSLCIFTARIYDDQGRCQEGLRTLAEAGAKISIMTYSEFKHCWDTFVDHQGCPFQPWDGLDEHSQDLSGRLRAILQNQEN
Peroxisome proliferator-activated receptor gamma (Homo sapiens), sequence (P37231 whole entry, looked up): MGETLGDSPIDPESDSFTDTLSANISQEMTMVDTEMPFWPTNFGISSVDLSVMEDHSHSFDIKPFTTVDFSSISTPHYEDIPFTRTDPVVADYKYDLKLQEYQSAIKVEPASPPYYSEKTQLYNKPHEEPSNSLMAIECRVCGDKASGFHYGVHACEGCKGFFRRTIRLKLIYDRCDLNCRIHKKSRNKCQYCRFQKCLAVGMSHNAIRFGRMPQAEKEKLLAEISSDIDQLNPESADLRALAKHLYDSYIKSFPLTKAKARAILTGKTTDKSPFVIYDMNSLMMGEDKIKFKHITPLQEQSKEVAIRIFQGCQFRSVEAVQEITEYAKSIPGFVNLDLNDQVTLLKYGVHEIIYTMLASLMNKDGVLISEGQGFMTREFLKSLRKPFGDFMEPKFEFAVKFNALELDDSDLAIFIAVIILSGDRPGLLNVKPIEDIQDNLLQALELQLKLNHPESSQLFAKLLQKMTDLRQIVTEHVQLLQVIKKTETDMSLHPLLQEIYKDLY
Vitamin D3 receptor (Homo sapiens), sequence (P11473 whole entry, looked up): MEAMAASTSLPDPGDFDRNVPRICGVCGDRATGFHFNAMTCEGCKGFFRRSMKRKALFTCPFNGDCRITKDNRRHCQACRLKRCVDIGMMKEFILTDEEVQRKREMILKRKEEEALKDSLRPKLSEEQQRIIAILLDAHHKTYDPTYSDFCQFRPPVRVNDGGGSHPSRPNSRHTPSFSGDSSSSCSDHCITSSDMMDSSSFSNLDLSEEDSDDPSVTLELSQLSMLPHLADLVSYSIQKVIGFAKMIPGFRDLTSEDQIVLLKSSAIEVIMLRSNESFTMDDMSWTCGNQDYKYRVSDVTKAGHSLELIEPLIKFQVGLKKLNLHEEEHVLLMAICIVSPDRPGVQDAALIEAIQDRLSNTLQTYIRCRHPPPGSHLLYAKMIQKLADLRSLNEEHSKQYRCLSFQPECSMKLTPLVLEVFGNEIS
Bile acid receptor (Homo sapiens), sequence (Q96RI1 whole entry, looked up): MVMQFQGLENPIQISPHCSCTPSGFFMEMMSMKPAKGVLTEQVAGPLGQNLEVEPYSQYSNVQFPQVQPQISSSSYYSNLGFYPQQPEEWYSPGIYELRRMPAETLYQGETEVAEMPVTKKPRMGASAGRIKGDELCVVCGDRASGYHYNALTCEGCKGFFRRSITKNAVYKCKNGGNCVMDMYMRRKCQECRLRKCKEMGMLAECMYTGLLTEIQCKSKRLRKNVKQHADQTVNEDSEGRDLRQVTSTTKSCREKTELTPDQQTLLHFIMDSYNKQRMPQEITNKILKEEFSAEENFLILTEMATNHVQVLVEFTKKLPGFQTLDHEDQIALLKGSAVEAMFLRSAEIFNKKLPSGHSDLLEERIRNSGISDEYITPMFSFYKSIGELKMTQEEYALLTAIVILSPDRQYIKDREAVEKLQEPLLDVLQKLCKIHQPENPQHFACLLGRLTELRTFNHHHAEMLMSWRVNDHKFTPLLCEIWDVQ
Thyroid hormone receptor beta (Homo sapiens), sequence (P10828 whole entry, looked up): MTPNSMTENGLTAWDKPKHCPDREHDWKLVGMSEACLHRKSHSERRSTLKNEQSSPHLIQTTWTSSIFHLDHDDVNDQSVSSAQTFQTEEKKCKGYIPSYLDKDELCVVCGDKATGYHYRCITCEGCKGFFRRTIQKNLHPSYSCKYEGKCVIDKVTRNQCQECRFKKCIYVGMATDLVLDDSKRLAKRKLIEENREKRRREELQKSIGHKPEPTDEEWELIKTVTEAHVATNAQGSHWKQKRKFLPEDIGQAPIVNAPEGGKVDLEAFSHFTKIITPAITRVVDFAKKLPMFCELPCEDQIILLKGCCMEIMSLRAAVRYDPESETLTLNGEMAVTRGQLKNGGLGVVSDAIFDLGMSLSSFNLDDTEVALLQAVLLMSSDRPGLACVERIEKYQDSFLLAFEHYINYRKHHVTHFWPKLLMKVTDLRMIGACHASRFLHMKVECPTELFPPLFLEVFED
Retinoic acid receptor RXR-alpha (Homo sapiens), sequence (P19793 whole entry, looked up): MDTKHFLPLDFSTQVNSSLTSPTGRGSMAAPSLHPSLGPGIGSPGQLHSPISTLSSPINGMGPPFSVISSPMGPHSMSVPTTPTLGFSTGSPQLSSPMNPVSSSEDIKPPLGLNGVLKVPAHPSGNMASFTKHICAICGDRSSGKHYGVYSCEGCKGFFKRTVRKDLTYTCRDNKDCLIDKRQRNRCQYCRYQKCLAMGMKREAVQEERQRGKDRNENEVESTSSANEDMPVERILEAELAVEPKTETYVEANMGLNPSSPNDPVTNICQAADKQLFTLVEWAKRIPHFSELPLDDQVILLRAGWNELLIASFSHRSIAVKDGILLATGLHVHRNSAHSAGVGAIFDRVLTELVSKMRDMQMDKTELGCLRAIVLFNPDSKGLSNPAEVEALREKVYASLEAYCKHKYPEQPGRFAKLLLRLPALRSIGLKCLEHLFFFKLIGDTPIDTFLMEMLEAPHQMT
Peroxisome proliferator-activated receptor delta (Homo sapiens), sequence (Q03181 whole entry, looked up): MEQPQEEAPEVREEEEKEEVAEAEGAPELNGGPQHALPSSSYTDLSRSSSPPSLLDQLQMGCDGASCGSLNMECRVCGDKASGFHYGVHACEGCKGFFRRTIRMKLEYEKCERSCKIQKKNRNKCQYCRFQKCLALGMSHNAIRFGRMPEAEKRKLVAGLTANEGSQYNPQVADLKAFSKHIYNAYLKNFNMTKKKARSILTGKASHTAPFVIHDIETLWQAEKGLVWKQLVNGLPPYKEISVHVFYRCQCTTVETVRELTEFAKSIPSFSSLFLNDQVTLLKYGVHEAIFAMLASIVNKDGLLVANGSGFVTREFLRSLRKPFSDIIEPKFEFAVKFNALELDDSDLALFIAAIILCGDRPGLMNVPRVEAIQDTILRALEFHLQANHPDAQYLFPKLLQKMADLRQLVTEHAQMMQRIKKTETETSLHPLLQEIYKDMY

Turning to `O=C1N(c2ccccc2)c2ccccc2C1(Cc1ccncc1)Cc1ccncc1`, the compound was called inactive in [1].
`CN1CCN(C2=Nc3cc(Cl)ccc3Nc3ccccc32)CC1`: the call in experiment [1] was inactive.
Consider `CN(C)CCCN1c2ccccc2CCc2ccc(Cl)cc21`, for which, in [1], the outcome was inactive.
Turning to `Cc1cn([C@H]2C=C[C@@H](CO)O2)c(=O)[nH]c1=O`, the Potency result in [2], in experiment [3] and in experiment [7] was “inactive” throughout. Besides, the max response in experiment [4] was 27.7% and 7.49%; in experiment [10], -12.5% and -2.44% and -13%; in experiment [13] it was -1.05% and 0.328% and -3.51%; in experiment [14] it was 0.606% (inactive) and 10% (inactive) and 8.08% (inactive). Moreover, the result in [5], in experiment [6], in [8], in experiment [9], in experiment [11] and in [12] was inactive.
